# Screening results (PubChem BioAssay)
# Shown are actives, neighbours in structure and some others; about 31% of the full set was active somewhere.
# CYP2C19 inhib: blockers of cytochrome P450 2C19 activity – biochemical, luminescence, ADME assay, primary screen | CYP2C19 Supersomes, luciferin-H EGE luminescence, 30 min | AID 778, 2007 | 96,000 tested, 21% active | inhibition, % at 5 µM | P33261;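 active = CYP2C19 inhibition above a set limit at 5 µM in the primary screen, cut at about 50% in these data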
# PLAP act: PLAP enzyme activators, biochemical, luminescence, HTS; Alkaline phosphatase, placental type (Homo sapiens), P05187; purified PLAP enzyme, luminescent substrate read-out; stronger effect = higher value; activation fold at 20 µM; 96,000 tested, 1.2% active; AID 696, 2007; in the data active = activation fold above about 2
# CYP2C19 act: human CYP2C19 activators, primary screen, biochemical, luminescence | recombinant CYP2C19, luciferin-H EGE luminescence; stronger effect = higher value; 0 = fully inhibited enzyme, 1 = untreated enzyme | activation factor at 5 µM | 96,000 tested, under 10 active;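 active = activation factor of at least 2 at 5 µM in the primary screen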
# CYP2C9 act: human CYP2C9 activators, primary screen, biochemical, luminescence. recombinant CYP2C9, luciferin-H conversion; stronger effect = higher value; factor 1 = untreated enzyme, 0 = blocked. activation factor at 5 µM. 96,000 tested, 1.4% active;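 active = activation factor of 2 or more for CYP2C9 at a 5 µM dose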
# Target sequence (P11712 whole entry, looked up): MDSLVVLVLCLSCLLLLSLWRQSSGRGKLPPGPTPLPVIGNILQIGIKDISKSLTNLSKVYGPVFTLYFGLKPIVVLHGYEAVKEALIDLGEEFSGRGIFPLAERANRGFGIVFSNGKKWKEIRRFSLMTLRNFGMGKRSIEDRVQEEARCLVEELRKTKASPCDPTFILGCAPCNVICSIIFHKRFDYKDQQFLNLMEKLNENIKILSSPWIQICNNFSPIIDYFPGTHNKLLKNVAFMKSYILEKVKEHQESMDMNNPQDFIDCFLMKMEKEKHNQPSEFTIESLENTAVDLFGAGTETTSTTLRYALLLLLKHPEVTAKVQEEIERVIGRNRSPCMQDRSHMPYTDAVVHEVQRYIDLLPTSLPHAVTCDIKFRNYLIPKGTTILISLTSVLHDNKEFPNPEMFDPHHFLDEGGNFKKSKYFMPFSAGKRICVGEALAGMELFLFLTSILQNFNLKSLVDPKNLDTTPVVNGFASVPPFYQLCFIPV
# CYP2C9 inhib: blockers of cytochrome P450 2C9 activity – biochemical, luminescence, ADME assay, primary screen; P11712; CYP2C9 Supersomes, luciferin-H conversion; inhibition, % at 5 µM; 96,000 tested, 20% active;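 active = blocking of liver enzyme CYP2C9 beyond about 50% at 5 µM, limit read from the data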
# A number is an active result; - = inactive; . = no result shown.
SMILES,CYP2C19 inhib,PLAP act,CYP2C19 act,CYP2C9 act,CYP2C9 inhib
COc1ccc(OC)c2[nH]c(=O)c(CCNC(=O)c3ccc(Br)o3)cc12,77,-,-,-,-
CCCCC(=O)c1ccc(O)cc1,-,-,-,2.2,-
O=C(CCc1ccc(S(=O)(=O)N2CCOCC2)cc1)Nc1nc(COc2ccccc2)cs1,-,-,-,-,85.0
COC(=O)c1ccc(CN(c2ccc(C)cc2)S(=O)(=O)c2ccc3c(c2)OCCO3)o1,59,-,-,-,74
O=C(c1cnc2sccn2c1=O)N1CCc2ccccc2C1,-,-,-,-,-
Cc1ccc(C)c(NC(=O)c2cc3c([nH]c4ccccc43)c(C)n2)c1,-,-,-,-,-
O=C(Nc1nnc(-c2cccs2)o1)c1cccc(C(F)(F)F)c1,-,2.1,-,-,59
Cc1cc(C(=O)Cn2nnc3ccccc3c2=O)c(C)n1Cc1cccs1,97.3,-,-,-,71.1
O=C(Nc1ccc(-c2nc3ccccc3[nH]2)cc1)C1CCCO1 (centres undefined),-,-,-,-,-
CCOC(=O)C(/C=C(\C#N)C(=O)OCC)=C(/N)N1CCN(c2ccc(Cl)cc2)CC1,-,-,-,-,-
CCCCCCCCOC(=O)CCn1[nH]c(=O)c2ccccc2c1=O,61.2,-,-,-,66.0
Cc1cc(NCCOCCO)n2ncc(-c3ccc(Cl)cc3)c2n1,-,-,-,-,-
CCOC(=O)CCc1c(C)c2ccc(OCc3nn[nH]n3)cc2oc1=O,-,-,-,-,71.3
O=c1oc2ccccc2c(O)c1C=NCc1ccccn1,-,2.1,-,-,-
COC(=O)c1c(NC(=O)CSc2nnc(-c3ccco3)n2Cc2ccccc2)sc(C)c1C,-,-,-,-,62
O=C(c1cncc(Br)c1)N1CCc2ccccc2C1,85.6,-,-,-,-
CCOC(=O)C1CCN(S(=O)(=O)c2cccc(-c3cn4cccc(C)c4n3)c2)CC1,53,-,-,-,64
CCOc1ccc(-c2nc(CSc3nncs3)cs2)cc1OC,53,-,-,-,-
COc1ccc(-c2nc(Cn3c(SCc4ccc(C)cc4)nc4ccncc43)c(C)o2)cc1OC,53,-,-,-,53
COc1ccc(Cl)cc1S(=O)(=O)N1CCN(Cc2ccc3c(c2)OCO3)CC1,74,-,-,-,-
COc1cccc(C2C=C(c3cccs3)Nc3ncnn32)c1OC (centres undefined),-,-,-,-,56.4
N#Cc1ccccc1NC(=O)Nc1cccs1,-,-,-,-,-
COc1cccc(-n2nc(-c3ccnn3-c3ccc(F)cc3)c(=O)n(C)c2=O)c1,67,-,-,-,80
COc1ccc(OCC(=O)NNC(=O)c2cccs2)cc1,-,-,-,-,-
COc1ccc(N2CCC(CNC(=O)Nc3ccccc3)C2)cc1 (centres undefined),59.6,-,-,-,-
SMILES,CYP2C19 inhib,PLAP act,CYP2C19 act,CYP2C9 act,CYP2C9 inhib
CCOCCCNC(=O)C(NC(=O)CNC(C)=O)c1ccc(C)cc1 (centres undefined),-,-,-,-,-
Cc1n[nH]c(C)c1CCc1nc2c3ccccc3nc(SCC(N)=O)n2n1,-,-,-,-,-
O=C(COc1ccccc1)Nc1ccc(CSc2ccccc2)cc1,-,-,-,-,-
CSCCC(C(=O)NCc1cccs1)N1C(=O)c2ccccc2C1=O (centres undefined),-,-,-,-,-
CCCS(=O)(=O)N1CCCC(C(=O)NCCN(CC)c2ccccc2)C1 (centres undefined),-,-,-,-,-
CN(C(=O)CSc1nc2ccccc2n1CCc1ccccc1)C1CCS(=O)(=O)C1 (centres undefined),68,2.3,-,-,-
CCOC(=O)CNS(=O)(=O)c1ccc(S(=O)(=O)N2CCCC2)cc1,-,-,-,-,-
COC(=O)CSc1nc2ccc(C)cc2[nH]1,-,-,-,-,-
CC(=NC(C)C)C1=C(O)CCC1=O,-,-,-,-,-
CC1CCc2c(sc(NC(=O)CN3CCN(C(=O)c4ccco4)CC3)c2C#N)C1 (centres undefined),-,-,-,-,-
CCOC(=O)C(C)Sc1nc2ccccc2c(=O)n1CC (centres undefined),76.7,-,-,-,63.0
Cc1ccc(CNc2ccc(CNc3ncn[nH]3)cc2)cc1,77,-,-,-,63
C=CCn1c2ccccc2c2nnc(SCC(=O)NC(C(=O)OC)C(C)C)nc21 (centres undefined),100.0,-,-,-,90.5
CC(C)c1ccc(CNC(=O)CSCC(=O)Nc2ccc3ccccc3c2)cc1,-,-,-,-,-
COc1ccc(OC)c(NS(=O)(=O)c2cc(OC)ccc2OC)c1,96,-,-,-,59
O=S(=O)(c1ccc(Br)s1)N1CCCCC1,73,-,-,-,-
O=C1C(C=NCCCN2CCCC2=O)=C(O)c2ccccc21,-,-,-,-,-
CC1=C(C#N)C(NC(=O)c2ccco2)(C(F)(F)F)C(=O)N1 (centres undefined),-,-,-,-,-
COc1cc2c(C(=O)O)c(C)n(CC(C)C)c2c2ccccc12,-,-,-,-,-
COC(=O)C1CCC(C)(C(=O)Nc2ccccc2)C1(C)C (centres undefined),68,-,-,-,64
COc1ccccc1C(=O)Nc1ccc2c(c1)OCCO2,-,-,-,2.1,-
Cn1cc(-c2nnc(-c3ccccc3)o2)c2ccccc21,-,-,-,2.4,-
CCN(CC)S(=O)(=O)c1ccc(C(=O)NCC(c2cccs2)N2CCOCC2)cc1 (centres undefined),-,-,-,-,-
O=C(CSCc1ccccc1)N1CCN(c2ccc(F)cc2)CC1,-,-,-,-,-
CCOC(=O)N1CCN(C(=O)CSc2nnc(-c3ccc(C(C)(C)C)cc3)o2)CC1,-,-,-,-,-
SMILES,CYP2C19 inhib,PLAP act,CYP2C19 act,CYP2C9 act,CYP2C9 inhib
COc1cccc(C(=O)O/N=C(\N)c2ccc([N+](=O)[O-])cc2)c1,-,-,-,2,-
O=C(Cn1cnc2ccccc2c1=O)Nc1cccc(-c2nnc3n2CCCCC3)c1,57,-,-,-,-
O=C(O)CN1C(=O)Nc2ccc(Br)cc2C1c1ccccc1 (centres undefined),-,-,-,-,-
Nn1c(SCc2csc(-c3ccccc3)n2)nnc1-c1cccs1,-,-,-,-,-
CCn1c(SCC(=O)c2ccc(F)cc2)nnc1-c1ccoc1C,-,-,-,-,-
O=C(O)C1C2C=CC(C3CC23)C1C(=O)NCCc1ccccc1 (centres undefined),-,-,-,-,-
Oc1ccccc1-c1nc(NCCN2CCOCC2)c2ccccc2n1,89,-,-,-,97
